Reference: PubChem BioAssay AID504660 (National Center for Advancing Translational Sciences (NCATS), 2011)
The whole screen tested about 360,000 compounds, of which about 3,700 (1%) were called active. The entries come from a sample that favours actives as a whole. Values without a mark were called inactive. Rule as the data show it: active = activation above about 30%; inactive = the rest.

target: D(1A) dopamine receptor (Homo sapiens) (UniProt P21728); assay: Allosteric Agonists of the Human D1 Dopamine Receptor: qHTS; settings: HEK293 T-REx D1 cells, calcium flux, agonist mode; at 2 µM; stronger effect = higher value; also: 0% is about no effect
In short: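 Tetracycline-induced HEK293 TREx D1 cells, force-coupled to calcium signalling, were dye-loaded with a no-wash calcium kit. Compound was pin-added after a 10 s baseline. Fluorescence was read kinetically at 1 cycle/s for 180 s, with calcium rises flagged as agonism.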

D(1A) dopamine receptor (Homo sapiens), sequence (P21728 whole entry, looked up): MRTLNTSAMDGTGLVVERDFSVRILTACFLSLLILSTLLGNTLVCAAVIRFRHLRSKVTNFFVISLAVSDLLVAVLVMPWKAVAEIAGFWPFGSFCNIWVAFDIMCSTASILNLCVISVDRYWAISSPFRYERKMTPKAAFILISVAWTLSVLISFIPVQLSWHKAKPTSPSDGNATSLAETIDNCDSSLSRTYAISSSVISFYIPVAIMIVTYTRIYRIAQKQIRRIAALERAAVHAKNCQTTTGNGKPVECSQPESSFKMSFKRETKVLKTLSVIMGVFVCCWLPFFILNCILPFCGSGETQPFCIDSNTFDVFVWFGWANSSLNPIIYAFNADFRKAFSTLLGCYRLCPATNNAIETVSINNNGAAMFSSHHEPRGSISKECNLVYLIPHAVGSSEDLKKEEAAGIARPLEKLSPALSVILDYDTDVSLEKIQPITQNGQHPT

| SMILES | activation |
| --- | --- |
| O=C(/C=C/c1ccc(N2CCOCC2)cc1)c1ccccc1 | 108% (active) |
| CC(C)(C)CC(C)(C)NCC(O)COCCOc1ccc(Br)cc1 (stereo not drawn) | 171% (active) |
| COc1ccc(C)cc1NC(=O)C(OC(=O)c1cccc(S(=O)(=O)N(C)c2ccccc2)c1)c1ccccc1 (stereo not drawn) | 0.857% |
| COCCNC(=O)c1ccc2c(c1)N(Cc1cccc(Cl)c1)C(=O)c1ccccc1S2(=O)=O | 4.3% |
| Cc1c(Nc2cc(N3CCCC(C)C3)c3nonc3c2[N+](=O)[O-])c(=O)n(-c2ccccc2)n1C (stereo not drawn) | -0.0536% |
| COC(=O)c1cc(C(=O)CSc2nc(C)cc(C)n2)ccc1O | 257% (active) |
| c1cnc(NC2C3CC4CC(C3)CC2C4)nc1 (stereo not drawn) | 7% |
| O=c1c(-c2ccc(Cl)cc2)[n+]([O-])c2ccccc2n1OCc1nc2ccccc2[nH]1 | -0.955% |
| CC1(c2ccc(Cl)cc2Cl)NC(=O)N(CC(=O)Nc2cccnc2Cl)C1=O (stereo not drawn) | 3.86% |
| O=C(/C=C/c1ccccc1)Nc1cc(-c2nc3cc(Cl)ccc3o2)ccc1Cl | -1.26% |
| CCOC(=O)c1ccc(CN(Cc2ccccc2)S(=O)(=O)c2ccc(Cl)cc2)cc1 | 18.5% |
| COc1cccc(CNCCc2c[nH]c3ccccc23)c1OCc1ccccc1F | 18.2% |
| COc1cccc(C(=O)NCC(=O)OCc2cc(=O)n3ccsc3n2)c1 | -0.454% |
| CCOc1ccc(S(=O)(=O)Nc2cccc(C(=O)NCC3(N4CCCCC4)CCCCC3)c2)cc1 | 5.67% |
| Nc1cc(N2CCCCCC2)c2nonc2c1[N+](=O)[O-] | 34.1% (active) |
| CC1(c2ccc(Cl)cc2)NC(=O)N(CC(=O)c2ccc3c(c2)OCO3)C1=O (stereo not drawn) | 53.1% (active) |
| Cc1cccc(NC(=O)Cn2c(=O)n(Cc3ccccc3)c(=O)c3c(C)c(C)sc32)c1 | 1.32% |
| Cn1c(=O)c2c(n3c4ccccc4nc13)NC(=O)CC2c1cccc(Cl)c1 (stereo not drawn) | 3.64% |
| CCOC(=O)c1ccc(CSc2nnc3cc(C)c4ccccc4n23)cc1 | 4.34% |
| COC(=O)CC1=NN(c2nc(C)cc(C)n2)C(=O)C1 | 13.3% |

| SMILES | activation |
| --- | --- |
| CC(=O)N1c2ccccc2N(Cc2ccc([N+](=O)[O-])cc2)C(=O)C1(C)C | 2.19% |
| CCOc1ccc(-c2cc(C)n3nc(C(=O)Nc4ccc(C)c(C)c4)cc3n2)cc1 | 0.877% |
| COc1ccc(CCNC(=O)CCCCn2c(=O)c3ccccc3n(Cc3ccccc3C)c2=O)cc1OC | 13.8% |
| CC(C)(C)c1ccc(S(=O)(=O)N2CCN(C(=O)c3cc(-c4ccc(Br)cc4)n[nH]3)CC2)cc1 | 2.7% |
| NC(=O)c1ccc(NC(=O)COC(=O)c2c3c(nc4ccccc24)/C(=C\c2ccc4c(c2)OCO4)CCC3)cc1 | 51.7% (active) |
| CN(C(=O)CN(CCO)CC(=O)N(C)C(C)(C)Cc1ccccc1)C(C)(C)Cc1ccccc1 | 40.5% (active) |
| COc1ccc(OCC(O)CN(C)C(=O)C(C)Oc2ccccc2)cc1 (stereo not drawn) | 3.18% |
| O=C(CNC(=O)c1ccccc1F)c1ccc(Br)cc1 | -0.969% |
| c1ccc2cc(OCCN3CCCC3)ccc2c1 | 5.59% |
| CC(C)c1ccc(S(=O)(=O)Nc2ccc(O)c(Sc3nc4ccccc4s3)c2)cc1 | 2.29% |
| O=C(CSc1ccc([N+](=O)[O-])cn1)Nc1ccc(N2CCOCC2)cc1 | 0.916% |
| COc1ccc(OC)c(NC(=O)CSC2=Nc3ccccc3C3=NC(CC(=O)NCc4ccc(F)cc4)C(=O)N23)c1 (stereo not drawn) | -0.058% |
| COc1ccc(-n2c(=O)c3sc4ccccc4c3n(CC(=O)Nc3cccc(C)c3)c2=O)cc1 | 8.8% |
| CCc1nc(-c2cc(S(=O)(=O)N3CCN(c4ccc(OC)cc4)CC3)ccc2OC)no1 | 4.75% |
| Cc1ccc(C2(C)NC(=O)N(CC(=O)Nc3ccccc3C(=O)N3CCCCC3)C2=O)cc1 (stereo not drawn) | 10.7% |
| O=C(Nc1ccccc1C(F)(F)F)c1cc(-c2ccc(O)cc2)on1 | 76.6% (active) |
| CCOC(=O)C1CCN(C(=O)C2CCN(S(=O)(=O)c3c(C)noc3C)CC2)CC1 | -2.99% |
| CCCn1nc(C(=O)N2CCCc3ccccc32)c2ccccc2c1=O | 0.113% |
| Cc1ccc(S(=O)(=O)N2[C@@H](c3cccc(Cl)c3)C(C(=O)O)=CC[C@H]2c2ccc(Cl)c(Cl)c2)cc1 | 43.2% (active) |
| Cc1cccc(NC(=S)NCCc2ccc(F)cc2)c1C | 0.43% |

| SMILES | activation |
| --- | --- |
| CCOc1cc(CNC(=O)c2sc3ncnc(N(C)C4CCCCC4)c3c2C)ccc1OC | 2.38% |
| Oc1c(Cl)cc(Cl)c(Cl)c1Cc1c(O)c(Cl)cc(Cl)c1Cl | 33.5% (active) |
| COc1cccc(NC(=O)C(=O)NCC(c2ccc3c(c2)OCO3)N2CCN(C)CC2)c1 (stereo not drawn) | 5.73% |
| CCC(=O)N1CCc2cc(S(=O)(=O)NC(Cc3ccccc3)C(=O)NCc3ccccc3)ccc21 (stereo not drawn) | 0.429% |
| Cc1ccc(-c2nn(CCC(=O)Nc3ccc(Cl)c(Cl)c3)c(=O)c3ccccc23)cc1 | 0.86% |
| COc1ccc(-c2c(C)nn3c(N4CCC(C(=O)NCCC(C)C)CC4)cc(C)nc23)cc1OC | 1.66% |
| CC(C)c1ccc(NS(=O)(=O)c2ccc3[nH]cc(C(=O)NC4CCCC4)c(=O)c3c2)cc1 | 5.71% |
| CCOC(=O)CC1COCCN1C(=O)c1cc(COc2ccc(F)c(F)c2)on1 (stereo not drawn) | 43.4% (active) |
| CCN(CC(=O)Nc1c(F)cccc1F)C(=O)c1ccc(S(=O)(=O)N2CCCCC2)cc1 | -0.0233% |
| COc1ccc(NC(=O)CCN2CCN(CCO)CC2)cc1 | 1.35% |
| O=C(CNC(=O)c1ccc(Cl)c(C(F)(F)F)c1)OC(C(=O)Nc1cc(C(F)(F)F)ccc1Cl)c1ccccc1 (stereo not drawn) | 15.3% |
| Cc1cc(OCCN2CCCC2)ccc1C(C)C | 2.99% |
| Cc1ccc(S(=O)(=O)c2c(Nc3cccc(Cl)c3)sc(C(=O)c3ccc4c(c3)OCO4)c2N)cc1 | 61.9% (active) |
| COc1cccc(C(=O)NC(=O)Nc2nc(C)cc(C(F)(F)F)n2)c1 | 2.89% |
| Cc1noc(C)c1-c1ccc2ncnc(NCc3ccc(F)c(F)c3)c2c1 | 131% (active) |
| CCC(NC(=O)c1cc(COc2ccc(F)c(F)c2)on1)c1ccncc1 (stereo not drawn) | 24.1% |
| O=C(CCc1nc(CN2CCN(S(=O)(=O)c3ccc(Cl)cc3)CC2)no1)N1CCCCC1 | 12.7% |
| Cc1cc(C)cc(NS(=O)(=O)c2cc3c(cc2C)NC(=O)CO3)c1 | 3.6% |
